For 26 molecules, growth results are on record in PubChem BioAssay (NCI).

Molecules are shown by their SMILES. The panel holds about 83,000 compounds, 20% with a hit somewhere; the sample as a whole holds those more often.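 In brief: 96-well plates, 48 h treatment, single concentration, percent growth endpoint.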 Active and inactive are the calls of the source. How the source made its calls: active means growth percent below 10; inactive means the rest.

The subject of the test is MDA-MB-468 breast. The test can be described thus: NCI-60 one-dose screen, 48 h (100 = growth as untreated, 0 = no growth, -100 = all killed). As to conditions: 10 µM unless noted.
For the molecule `COc1cccc(Nc2ccnc3[nH]c4ccc([N+](=O)[O-])cc4c23)c1`, the growth is 23.1% (inactive).
For the molecule `Clc1cccc(-c2nc(-c3cccs3)no2)c1`, the growth is 3.37% (active).
With `O=C(Nc1nc(-c2ccccc2Cl)cs1)c1cc(-c2ccc(Br)cc2)nc2ccccc12`, the growth was 5% (active).
`COc1ccc(C2=CC(c3cc(OC)c(OC)c(OC)c3)NC(=O)N2)cc1OC` (stereo unspecified): the growth was -12.6% (active).
As to `CN(C)CCCSc1ccccc1NC1=C(Cl)C(=O)C(Nc2ccccc2SCCCN(C)C)=C(Cl)C1=O`, the growth is -61.4% (active).
Under `COc1ccc(C/C(C)=C(/c2ccc(OCCN3CCCC3)cc2)c2ccc(OC(=O)NCc3ccccc3)cc2)cc1` stands 78.9% (inactive); under `CC(O)(CO)c1ccccc1` (stereo unspecified), 99.6% (inactive); under `Cc1ccn2cc(Cc3cc(=O)oc4c3ccc3ccccc34)c(=O)nc2c1`, 117% (inactive).
As to `O=C(/C=C1\C=CN(CCCCF)c2ccccc21)n1ccc2ccccc21`, the growth is 91.2% (inactive).
On to `O=C1c2c(c3c4cc(O)ccc4oc3c3[nH]c4ccccc4c23)C(=O)N1O`, for which the growth was -48.7% (active).
As to `O=C(/C=C/c1cccnc1)NCCCCC1CCCN(C(=O)c2ccccc2)C1` (stereo unspecified), the growth was 87.9% (inactive).
In the case of `CCOC(=O)Sc1ncnc2nc[nH]c12`, the growth is 75.3% (inactive).
On to `O=C(Nc1ccc(Cl)cc1)N1CCN(c2ccc3nncn3n2)CC1`, for which the growth was -78.2% (active).
As for `N#CC(C#N)N=Nc1ccc(Cl)cc1Cl`, the growth is 58.8% (inactive).
For `C[C@@H](Oc1cc(-c2cnn(C3CCNCC3)c2)cnc1N)c1c(Cl)ccc(F)c1Cl`, the growth was -79.8% (active).
In the case of `NC(N)=N/N=C/c1cccc(Cl)c1Cl`, the growth is 18.1% (inactive).
`COc1ccc(C(=O)c2cc(C)c(OC)c(C)c2)c(OC)c1N(C(=O)C(Cl)Cl)C(=O)C(Cl)Cl`: the growth is 21.6% (inactive).
On to `COc1cc(CCN=Cc2ccccc2O)c([N+](=O)[O-])cc1OC`, for which the growth was 113% (inactive).
`COc1ccc(C(=O)/C=C/c2ccccn2)c(O)c1`: the growth is 57.1% (inactive).
Under `[N-]=[N+]=NCc1ncc(-c2ccc(C(F)(F)F)cc2)c(NC2CCCCCC2)n1` stands 103% [50 µM] (inactive).
For the molecule `O=C(Nc1ccc(F)cc1)Nc1ccc(NC(=O)c2cc(Cl)nc3ccccc23)cc1`, the growth was 38.7% (inactive).
Consider `COc1nc2c(c(=O)n1C)CN(Cc1ccccc1)C=N2`, for which the growth was 97.6% (inactive).
As for `OCCCc1n(Cc2ccc3ccccc3c2)c2ccccc2[n+]1Cc1ccc2ccccc2c1`, the growth is -27.7% (active).
For `O=C(Nc1ccc2ncnc(Nc3cccc(C(F)(F)F)c3)c2c1)c1cccs1`, the growth is -2.49% (active).
As to `CN(C)CC1C(=O)O[C@H]2[C@H]1CC/C(COC(=O)c1cc3ccccc3[nH]1)=C\CC[C@@]1(C)O[C@@H]21` (stereo partly specified), the growth was -59.8% (active).
For the molecule `COc1ccc(Cn2cc3c(c2-c2cc(OC)c(OC)c(OC)c2)CCc2c(CN4CCOCC4)noc2-3)cc1`, the growth is 45.5% (inactive).
